Most compounds without a hit are left out; they make up all but 7.4% or so of the library.
SMN2 splice up = qHTS Assay for Enhancers of SMN2 Splice Variant Expression | 2.8% of 210,000 active | HEK293 SMN2-luciferase splicing reporter, luminescence, 30-36 h | AID 1458, 2008 | Potency, µM (highest dose often 46.1 µM), for inactives: top-dose activity change, positive = activation, most hits filed as activators; also: % of control where 0% means no effect; nearly all actives have a fitted effect of over 55% in size
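qHTS luciferase splicing reporter: luminescence rises when SMN2 exon 7 is included in transfected HEK293 cells. Compound exposure lasted 30-36 h at 37C, with 4.5 mM final sodium butyrate as control, followed by a ONE-Glo read.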
FLuc modulator = qHTS profiling assay for firefly luciferase inhibitor/activator using purifed enzyme and Km concentrations of substrates (counterscreen for miR-21 project) | 6.9% of 360,000 active | Potency, µM (series often up to 57.5 µM), without a hit: at the highest dose activity change, negative = inhibition, most hits filed as inhibitors | purified FLuc, Km substrates, luminescence inhibition | AID 588342, 2011;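 also: plate controls were vehicle for no effect and reference inhibitor for full effect; nearly all actives have a fitted effect of over 55% in size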
Target sequence (P08659 whole entry, looked up): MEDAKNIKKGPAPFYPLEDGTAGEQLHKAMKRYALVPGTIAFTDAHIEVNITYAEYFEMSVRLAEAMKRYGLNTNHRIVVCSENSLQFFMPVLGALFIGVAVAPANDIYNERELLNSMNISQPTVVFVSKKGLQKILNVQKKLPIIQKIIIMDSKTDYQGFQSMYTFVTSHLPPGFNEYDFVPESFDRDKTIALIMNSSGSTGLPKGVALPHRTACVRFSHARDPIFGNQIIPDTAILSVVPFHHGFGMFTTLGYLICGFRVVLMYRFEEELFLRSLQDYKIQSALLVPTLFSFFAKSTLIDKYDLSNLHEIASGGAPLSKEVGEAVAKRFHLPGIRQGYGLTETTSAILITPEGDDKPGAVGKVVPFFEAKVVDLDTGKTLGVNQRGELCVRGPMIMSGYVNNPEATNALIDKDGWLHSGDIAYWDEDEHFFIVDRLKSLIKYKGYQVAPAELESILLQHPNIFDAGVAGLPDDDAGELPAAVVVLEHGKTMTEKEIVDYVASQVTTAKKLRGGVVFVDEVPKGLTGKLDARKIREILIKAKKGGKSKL
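Biochemical qHTS of compounds, final roughly 60 µM downward over six points, against 10 nM purified firefly luciferase using Km concentrations of substrates (10 uM D-luciferin, 10 uM ATP) in Tris acetate pH 7.5 buffer; luminescence output.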
NPC1 promoter act = qHTS Assay for NPC1 Promoter Activators; Huh7 NPC1 promoter luciferase reporter, 24 h; 2.4% of 320,000 active; Potency, µM (highest dose often 9.22 µM), for inactives: top-dose activation, most hits filed as activators; also: % of control where 0% means no effect; nearly all actives have a fitted effect of over 60% in size
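Huh7 reporter cells (NPC1 promoter driving luciferase) are dosed with compound for 24 h at 37 °C, 5% CO2; luciferase detection reagent is then added and luminescence measured after 10 min at ambient temperature.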
Rab9 promoter act = qHTS Assay for Rab9 Promoter Activators; Huh7 Rab9 promoter-luciferase reporter, luminescence, 24 h; Potency, µM (highest dose often 9.22 µM), inactives show at the highest dose activation, negative = inhibition, actives largely listed as activators; 2.8% of 320,000 active; AID 485297, 2010; also: % of control where 0% means no effect; nearly all actives have a fitted effect of over 60% in size
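Rab9 promoter-driven luciferase in stably transfected Huh7 cells; 1500 cells/well rested 2 h, exposed to compound in DMSO for 24 h at 37 °C, 5% CO2. Luminescence read 10 min after adding luciferase reagent at ambient temperature.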
ELG1 genotox = qHTS screen for small molecules that induce genotoxicity in human embryonic kidney (HEK293T) cells expressing luciferase-tagged ELG1; HEK293T ELG1-luciferase reporter, luminescence, 16 h; Potency, µM (highest dose often 46 µM), for the others: top-dose activity change, positive = activation, actives largely listed as activators; 1.3% of 330,000 active; also: % of control where 0% means no effect; nearly all actives have a fitted effect of over 60% in size
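HEK293T cells expressing luciferase-tagged ELG1 were treated with compound or DMSO for 16 hr at 37°C. Luciferase activity was then read after 30 min with ONE-Glo at room temperature; rising signal flags genetic stress.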
Active calls of the source: *; u = inconclusive; x = not tested or not shown; [ ] = remark or other dose. Calls follow the shape of the dose curve; as a rule, active = well fitted curve in the direction sought with a large enough effect; inconclusive = small, poorly fitted or top-dose-only effect, or another doubt; inactive = no such curve, though single readings can be large; an effect the other way counts as inactive or inconclusive. Potency is read from the fitted curve at half-maximal effect.

SMILES | SMN2 splice up | FLuc modulator | NPC1 promoter act | Rab9 promoter act | ELG1 genotox
COc1ccc(CNC(=O)Cc2ccc(NC(=O)C3=C(C)OCCS3)cc2)cc1 | x | 1.2µM* | 24% | u | 16µM*
O[C@@H]1[C@@H](OCc2ccccc2)OC[C@H](O)[C@@H]1O | -2%[9.22 µM] | x | x | x | x
O=C(Nc1nnc(C2CCCCC2)s1)c1ccco1 | u | u | 4µM* | 2µM* | u
O=C(O)c1c(-c2ccccc2)oc2ccc(OCc3ccc(Cl)c(Cl)c3)cc12 | 16% | 15µM* | x | x | x
C(=N\N1CCN(c2ccccn2)CC1)/c1ccccn1 | x | 17µM* | 22% | u | u
CCOC(=O)c1sc(NC(=O)c2ccc(=O)[nH]c2)nc1C | x | u | 2% | -16% | 20%
O=C(CCc1ccccc1)Nc1ccc(NC(=O)c2ccco2)cc1 | 8% | -18% | 17% | 17% | u
N#C/C(=C\c1ccc(N2CCOCC2)o1)C(=O)NCC1CCCO1 (stereo not given) | x | 0% | -36% | -28% | 1%
COc1ccc2c(c1)CCc1sc(NC(=O)c3ccco3)nc1-2 | 10% | 21µM* | 25% | u | u
CCCCSCCCNC(=O)c1cn(CC)c2ccc(S(=O)(=O)N3CCCCCC3)cc2c1=O | -6% | -10% | x | x | x
CC(C)c1ccc(/C(C(=O)O)=C(\O)C(=O)O)cc1 | -10%[9.22 µM] | x | x | x | x
Cc1ccc2nc(-c3ccc(NC(=O)COc4ccccc4C(C)(C)C)cc3)sc2c1 | u | 9.5µM* | x | x | x
O=C(CCC1N=C2c3ccccc3N=C(SCC(=O)Nc3ccc(F)cc3)N2C1=O)NCc1ccco1 (stereo not given) | x | 0% | x | x | x
Cc1cc(C(=O)COC(=O)c2ccccc2Br)c(C)n1CC1CCCO1 (stereo not given) | x | 0.11µM* | -30% | -34% | u
CCc1ccccc1N(C)C(=O)c1cc2c(s1)-c1c(C)cccc1OC2 | -11% | -4% | x | x | x
COc1ccc(CN=C(Nc2ccccc2)SC2CC(=O)NC2=O)cc1 (stereo not given) | x | 6.7µM* | u | u | u
CCCn1c(-c2ccc(F)cc2)nc2c(NC(C)CN(C)C)nc(C)nc21 (stereo not given) | -4% | x | x | x | x
O=C(c1ccccc1)c1cnc(Nc2ccccc2Cl)s1 | 20µM* | 1.9µM* | 1µM* | 1.3µM* | u
COc1ccc(/C=C/c2cc(OC)c(OC)cc2CC[N+](C)(C)C)cc1 | 0% | x | x | x | x
O=C(O)c1cccc(Nc2nc(Nc3ccccc3)nc(N3CCCC3)n2)c1 | 4% | u | 3.2µM* | u | -9%
COc1ccc(-c2cccc(C(=O)Nc3ccc(OC)c(OC)c3)c2)cc1 | -23% | 11µM* | -9% | 0% | 0%
Cc1cc(NC(=O)c2ccc3c(c2)OCO3)ccc1NC(=O)c1ccco1 | 17% | 21µM* | 12% | 12% | 3%
Cn1cccc1-c1cc(C(=O)N/N=C/c2ccccc2Cl)[nH]n1 | x | 19µM* | u | u | u
Cn1ccnc1SCC(=O)Nc1ccc(Oc2ccccc2)cc1 | -7% | 13µM* | u | 11% | u
Cc1cccc(NC(=O)c2cnc3sccn3c2=O)c1 | x | 3.4µM* | 0.89µM* | 0.45µM* | u
SMILES | SMN2 splice up | FLuc modulator | NPC1 promoter act | Rab9 promoter act | ELG1 genotox
CCCOc1cccc(C(=O)N2CCCCC2CCN2CCCCC2)c1 (stereo not given) | -8% | 1% | x | x | x
COCC1=C2c3ccccc3[C@H](C[N+](=O)[O-])C(C(=O)OC)(C(=O)OC)C[C@@H]2n2c(=O)n(-c3ccccc3)c(=O)n2C1 | 12% | x | x | x | x
Cc1ccc(NC(=O)c2cc3c(=O)n(Cc4cccnc4)ccc3nc2C)cc1F | x | -11% | x | x | x
Cc1cc(=O)n2nc(-c3ccc(C(F)(F)F)cc3)sc2n1 | 11µM* | u | u | u | 4µM*
COc1ccc(CCNC(=O)C(=O)c2c[nH]c3ccccc23)cc1 | -9% | x | x | x | x
Cc1[nH]c2ccccc2c1/C=C/c1nc2ccccc2c(=O)[nH]1 | x | 2.4µM* | 3.2µM* | 1.4µM* | 7.3µM*
COc1ccc(/C=C2\Oc3cc(OCC(=O)N4CCC[C@H]4C(=O)O)ccc3C2=O)cc1OC | x | 1.3µM* | -2% | -3% | -1%
CC(C)(C)Nc1oc(-c2ccccc2)nc1-c1ccccc1F | 3% | x | x | x | x
COc1ccc(CCNC(=O)c2ccc3c(c2)c(C)c(C)n3Cc2ccc(F)cc2)c(OC)c1OC | x | -15% | x | x | x
CSc1ccccc1C(=O)Nc1cc2c(cc1C(=O)O)OCCCO2 | x | u | -2% | -1% | 9%
CSc1ncccc1C(=O)Nc1nc2ccc(S(C)(=O)=O)cc2s1 | 9% | 21µM* | 13% | 28% | 4%
CN1C(=CC=C2C=C(I)C(=O)C(I)=C2)C(C)(C)c2ccccc21 | x | 21µM* | -3% | -20% | -5%
Cc1cs/c(=N/C(=S)Nc2ccccc2)n1C | 1.3µM* | 4.8µM* | 1.1µM* | 1.6µM* | 2.9µM*
CC(=O)N1CCc2cc(CNC(=O)Nc3ccc(Br)c(C)c3)ccc21 | x | 0% | x | x | x
CC1Oc2ccccc2C(=O)N(CC(=O)c2ccc3c(c2)OCCO3)C1=O (stereo not given) | x | 4.8µM* | 24% | 28% | 12%
COc1cccc(C(=O)O/N=C(\N)c2ccncc2)c1OC | 25% | u | 2% | 2% | u
COc1ccccc1-c1ccc(/C=C2/C=C(C)OC2=O)o1 | -17% | u | -2% | 1% | 2%
Cc1c(O)ccc(-c2n[nH]c(C(=O)O)c2-c2nc3ccccc3s2)c1O | x | 17µM* | 0% | 16% | 13%
COc1ccc2nc(N3CCC(O)CC3)c(C#N)cc2c1 | -9% | 15µM* | 19% | 5% | 6%
CSc1ccccc1OCc1cc(C(=O)N(C)Cc2ccc3nsnc3c2)no1 | x | u | 0.63µM* | 0.71µM* | 3.3µM*
CCOC(=O)c1c(-c2ccc(OC)c(OC)c2)csc1NC(=O)c1ccc(C)cc1 | -6% | 0% | x | x | x
Cc1nnc(CN(C)C(=O)c2cc(COc3ccc(C)c(C)c3)on2)o1 | x | u | 11% | 17% | 9%
COc1ccc(C(=O)Nc2ccccc2C(=O)Nc2cccc(C)n2)cc1 | x | 5.4µM* | u | 26% | 4%
OC1CCN(Cc2ccc(OCc3ccccc3)cc2)CC1 | x | 11µM* | 2µM* | u | u
O=c1[nH]c(-c2cccnc2)nc2sc(-c3ccccc3)cc12 | 29% | 4.8µM* | -23% | 26% | u
Cc1ccc(NC(=O)Cn2cc(C(=O)c3ccco3)c3ccccc32)cc1 | x | -1% | x | x | x
COc1ccc(C)cc1NC(=O)COC(=O)Cc1ccc(-c2ccccc2)cc1 | x | u | -1% | 0% | 7%
COc1ccc(CNC(=O)c2ccc(CS(=O)Cc3ccccc3Cl)o2)cc1 (stereo not given) | x | 7% | x | x | x

Assay outcomes as filed in PubChem.
